# Source: PubChem BioAssay (NCI)
# About 83,000 compounds went through this panel and 20% of them were active in at least one assay; those are over-represented in the sample as a whole.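 Values shown are percent growth following 48 h exposure of cells in 96-well plates to a single concentration of compound; below 10 was considered active.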 Active and inactive are the calls of the source.
# Tested on: BT-549 breast
# Assay: NCI-60 one-dose screen, 48 h (100 = growth as untreated, 0 = no growth, -100 = all killed)
# Settings: 10 µM unless noted
# Experimental: Growth inhibition of the BT-549 human tumor cell line is measured as a screen for anti-cancer activity. Cells are grown in 96 well plates and exposed to the test compound for 48 hours. Compounds are tested at a single concentration, which is 10^-5 M for most compounds. The reported endpoint is percent growth (GI% or GIPRCNT), where numbers from 0 - 100% represent growth inhibition, and numbers from -100% - 0 represent cell death. For example, a value of 40 represents 60% growth inhibition. A value of 0 means no net growth occurred over the course of the experiment. A value of -40 indicates 40% of cells at the beginning of the experiment died by the end of the experiment. A value of -100 means all cells are dead at the end of the experiment.
# NCI-60 Human Tumor Cell Lines Screen was performed using the standard one-dose NCI protocol, which is described in more detail at https://dtp.cancer.gov/discovery_development/nci-60/default.htm.
# Compounds with GIPRCNT values below 10 were considered active. Activity score was based on GIPRCNT using the following formula: […]
# Score is 0 for GIPRCNT values of 100 or above, 50 for GIPRCNT values of 0, and 100 for GIPRCNT values of -100.
row,Compound,growth
1,O=C(Nc1ccc(Cl)cc1)Nc1ccc(Cl)c(C(F)(F)F)c1,14.4% (inactive)
2,CN(C)c1ccc(-c2cc(-c3ccc(Nc4nc(Nc5ccc(Cl)cc5)nc(Nc5ccc(Cl)cc5)n4)cc3)no2)cc1,58.2% (inactive)
3,O=C1C=C[C@]2(C[C@@H](c3cccc(C(F)(F)F)c3)O[C@@H](c3cccc(C(F)(F)F)c3)O2)O1,-52.4% (active)
4,COc1ccc2cc(-c3cc(OC)c(OC)c(OC)c3)c(=O)oc2c1,50.1% (inactive)
5,CCc1ccccc1NC(=O)/C(C#N)=C/c1ccc(OC)cc1,112% (inactive)
6,Cc1ccc2nc(NC(=O)CSc3nc(-c4ccccc4)c(C#N)c(=O)n3Cc3ccccc3)sc2c1,89.3% (inactive)
7,COc1ccc(C2C(c3nn[nH]n3)=C(N)Oc3c2ccc2ccccc32)cc1 (stereo not given),72% (inactive)
8,O=C(c1ccc(Nc2nccc(NCCCCNc3ccnc4cc(Cl)ccc34)n2)cc1)N1CCCCC1,97.6% (inactive)
9,CC(C)CC(NC(=O)CN(Cc1ccccc1)S(C)(=O)=O)C(=O)O (stereo not given),118% (inactive)
10,O=C(c1ccccc1)c1c(/C=C/c2ccc(Cl)cc2)nc2ccccc2c1/C=C/c1cccs1,99.3% (inactive)
11,N=C(N)c1ccc(-c2ccc(-c3cncc4ccccc34)s2)s1,36.9% (inactive)
12,CC(C)C(=O)Nc1n[nH]c2cc(-c3cccc(NS(=O)(=O)C4CC4)c3)ccc12,42.3% (inactive)
13,Cn1c(-c2c(N)n(Cc3cccnc3)c3nc(C#N)c(C#N)nc23)nc2ccccc21,115% (inactive)
14,COc1ccc(-c2nc3sccn3c2-c2cc(-c3cc(OC)c(OC)c(OC)c3)on2)cc1,98.6% (inactive)
15,COc1ccc(-c2cc(-c3cc(OC)ccc3OC)nc(SCC(=O)c3ccccc3)c2C#N)cc1,109% (inactive)
16,c1ccc2cc3nc4cc5ccccc5cc4nc3cc2c1,105% (inactive)
17,Cn1ccc2c(c1=O)C(=O)c1nccc3c1c-2nc1ccccc13,87.4% (inactive)
18,CCOc1ccccc1-c1cc(-c2cccs2)c(C#N)c(=O)[nH]1,85.6% (inactive)
19,COc1cc(Cn2ncc3ccc(NC(=O)c4cc5ccccc5oc4=N)cc32)cc(OC)c1OC,43.6% (inactive)
20,O=c1ssc(Cl)c1-c1ccccc1,114% (inactive)

row,Compound,growth
1,COc1ccc(-c2nc(SC(C)C)nc(NNC(N)=S)c2C#N)cc1,77.2% (inactive)
2,N[C@@H](CCCCNCC(=O)O)C(=O)O,111% (inactive)
3,COc1cc2ncn3c(=O)c4c5c(sc4nc3c2cc1OC)CCCC5,99.9% (inactive)
4,COc1ccc(/C=c2\nc3n(-c4ccccc4)c4nc5c6c(sc5c(=N)n4n-3c2=O)CCCC6)cc1,94.2% (inactive)
5,Cc1c(C)c2c(c(C)c1OCC(=O)O)CC[C@@](C)(CCC[C@@H](C)CCC[C@@H](C)CCCC(C)C)O2,-4.37% [50 µM] (active)
6,COc1ccc2c(c1)CCCN2c1c2ccccc2nc2ccccc12,7.21% (active)
7,CC(C)(C)CC(C)(C)Nc1c(-c2ccncc2)nc2cnccn12,98.6% (inactive)
8,COc1ccc(-c2nc3c(c(=O)n2C(C)=O)C(c2ccc(Cl)cc2)c2sc4c(Cl)cccc4c2O3)cc1 (stereo not given),-26.9% (active)
9,Nc1n[nH]c2cc(F)c([C@@H]3Nc4c(F)cc5[nH]ncc5c4[C@H]4C5CCC(C5)[C@@H]34)cc12 (stereo not given in full),-0.757% (active)
10,CCOC(=O)c1c(/C=C/C(=O)O)nc2ccccc2c1/C=C/c1ccccc1,19.1% (inactive)
11,CC(=O)c1nc(Nc2ccc(C)cc2)sc1C,87.1% (inactive)
12,C=C(C)[C@@H]1CC[C@]2(C)[C@H](CC=C3[C@@H]4CC(C)(C)CC[C@]4(C(N)=O)CC[C@]32C)[C@@]1(C)CCC#N,17.7% (inactive)
13,N#Cc1c(-c2cccc(Cl)c2)cc(-c2cccc(Cl)c2)[nH]c1=O,52.4% (inactive)
14,COC1=C(OC)C(=O)C(OC)=C(OC)C1=O,101% (inactive)
15,COC(=O)[C@]12CC[C@@H](C)[C@H](C)[C@@H]1C1=CC[C@@H]3[C@@]4(C)C(C=O)=C[C@@](C)(COS(C)(=O)=O)C4[C@H](O)C[C@@]3(C)[C@]1(C)CC2 (stereo not given in full),-49.6% (active)
16,CC/C=C/C/C=C/C/C=C/C/C=C/C/C=C/C/C=C/CCC(=O)Nc1ccn([C@@H]2O[C@H](CO)[C@@H](O)C2(F)F)c(=O)n1,29.8% (inactive)
17,O=C(/C=C/c1c(Cl)nc2sccn12)c1nccs1,109% (inactive)
18,O=C1/C(=C/c2ccccc2)CCc2nc3ccccc3c(/C=C/c3ccc(Cl)cc3)c21,104% (inactive)
19,Cc1ccc(Cl)c(NS(=O)(=O)c2ccc(-c3cnc(C4CC4)o3)cc2)c1,34.5% (inactive)
20,COc1nc2c(c(=O)n1C)CN(c1ccccc1)C(=O)CN2C,24.7% [100 µM] (inactive)
